Data from PubChem BioAssay (NCI).
The panel holds about 83,000 compounds, 20% with a hit somewhere; the sample as a whole holds those more often.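 Testing used 96-well plates and a 48-hour single-concentration exposure. Example: -40 means 40% of the starting cells died.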 The source made the active and inactive calls. Rule for the calls: active = growth percent below 10; inactive = the rest.

Key:
Assay in all cases: NCI-60 one-dose screen, 48 h (100 = growth as untreated, 0 = no growth, -100 = all killed)
Conditions in all cases: 10 µM unless noted
[1] = system: HCT-15 colon
[2] = system: HT29 colon
[3] = system: SNB-75 CNS
[4] = system: SNB-19 CNS
[5] = system: U251 CNS
[6] = system: PC-3 prostate
[7] = system: SK-MEL-5 melanoma
[8] = system: UACC-62 melanoma
[9] = system: LOX IMVI melanoma
[10] = system: SK-MEL-28 melanoma

Measured: growth

O=C(N/N=C\c1cc(Cl)ccc1O)N/N=C/c1cc(Cl)ccc1O
inactive: [1] 32.5% | [2] 93.9% | [3] 39.8% | [4] 58.2% | [5] 49.9% | [6] 40% | [7] 52.1% | [8] 54.7% | [9] 42.6% | [10] 80.4%

C[n+]1c2ccccc2nc2c(N)cc(N)cc21
inactive: [1] 110% | [2] 84.7% | [3] 75.2% | [6] 77.6% | [7] 56.9% | [8] 93% | [9] 77.3% | [10] 109%
active: [4] -5.7% | [5] 8.86%

CC1(C)[C@@H](NOCCCN)CC[C@]2(C)[C@H]3C(=O)C=C4[C@@H]5C[C@](C)(C(=O)O)CC[C@]5(C)CC[C@@]4(C)[C@]3(C)CC[C@@H]12
active: [1] -15% [100 µM] | [2] -57.8% [100 µM] | [3] -56.5% [100 µM] | [4] -54.9% [100 µM] | [5] -71.6% [100 µM] | [6] -19.6% [100 µM] | [7] -51.4% [100 µM] | [8] -100% [100 µM] | [9] -82.6% [100 µM] | [10] -80.7% [100 µM]

CC1=CC[C@@H]2C(C)(C)C(=O)CC[C@@]2(C)[C@@H]1COc1ccc2ccc(=O)oc2c1
inactive: [1] 78.6% | [2] 78.5% | [3] 76.6% | [4] 81% | [5] 87.5% | [6] 58.4% | [7] 26.1% | [8] 41.9% | [9] 87.9% | [10] 87.7%

CCOC(=O)c1c[nH]c2cc(OCC3CC3)c(OCC3CC3)cc2c1=O
inactive: [1] 104% | [2] 111% | [3] 114% | [4] 117% | [5] 119% | [6] 95.1% | [7] 112% | [8] 104% | [9] 113% | [10] 110%

C[C@@H]1C[C@H]2C(=O)O[C@@H](C)[C@H](NC(=O)[C@H](Cc3cc(F)cc(F)c3)NC(=O)Nc3ccc(C4CC4)cc3F)C(=O)N3CCC[C@H]3C(=O)N3CCCC[C@H]3C(=O)N[C@@H](C)C(=O)N2C1
inactive: [2] 10.5% | [4] 15.8% | [5] 20.3% | [6] 12% | [9] 19.2% | [10] 18.3%
active: [1] 6.12% | [3] 6.49% | [7] -47.6% | [8] 3.87%

Cc1ccc(S(=O)(=O)NCCCNc2nccc(-c3c(-c4cccc(F)c4)nc4occn34)n2)cc1
inactive: [1] 73.4% | [2] 27.8% | [3] 73.5% | [4] 90.7% | [5] 70.6% | [6] 44.3% | [7] 67.2% | [8] 58.6% | [9] 57.9% | [10] 95.9%

CC1(C)CC[C@]2(C(=O)OC(=O)[C@]34CCC(C)(C)C[C@@H]3C3=CC[C@@H]5[C@@]6(C)CCC(=O)C(C)(C)[C@@H]6CC[C@@]5(C)[C@]3(C)CC4)CC[C@]3(C)C(=CC[C@@H]4[C@@]5(C)CCC(=O)C(C)(C)[C@@H]5CC[C@]43C)[C@H]2C1
inactive: [1] 73.6% [100 µM] | [2] 44.8% [100 µM] | [3] 15.8% [100 µM] | [4] 62.8% [100 µM] | [5] 64.6% [100 µM] | [6] 36.6% [100 µM] | [7] 25% [100 µM] | [8] 49.9% [100 µM] | [9] 64.6% [100 µM] | [10] 81.7% [100 µM]

CC(=O)Nc1ccc2nc3ccc(NC(C)=O)cc3[n+](-c3ccccc3)c2c1
inactive: [1] 104% | [2] 115% | [3] 82.2% | [4] 94.2% | [5] 109% | [6] 104% | [7] 96.3% | [8] 103% | [9] 96.8% | [10] 166%

CCOC(=O)CC(c1ccccc1)C(C#N)c1ccccc1 (stereo not given)
inactive: [1] 103% | [2] 103% | [3] 82.1% | [4] 111% | [5] 97.6% | [6] 89.5% | [7] 98.7% | [8] 97.3% | [9] 103% | [10] 95.5%

OC(c1ccc(Cl)cc1)(c1ccc(Cl)cc1)C(O)(c1ccc(Cl)cc1)c1ccc(Cl)cc1
inactive: [1] 33.8% | [2] 24% | [3] 27.8% | [4] 40.5% | [5] 46.6% | [6] 33.5% | [7] 71.7% | [8] 50.8% | [9] 11.2% | [10] 73.7%

O=C(Nc1ccc(Nc2ccncc2)cc1)c1ccc([N+](=O)[O-])cc1
inactive: [1] 77.5% | [2] 63.4% | [3] 92% | [4] 80.1% | [5] 38% | [6] 70% | [7] 73.1% | [8] 15.4% | [9] 62.3% | [10] 84.9%

COc1ccc(/C=C2\N=C(Nc3ccccc3)N(NC(=O)c3ccccn3)C2=O)cc1
inactive: [1] 91.6% | [2] 112% | [3] 72.4% | [4] 87.2% | [5] 95.8% | [6] 101% | [7] 93.4% | [8] 86.2% | [9] 95.5% | [10] 102%

Cc1cccc(/C=C2\N=C(c3ccccc3)N(c3ccc(S(N)(=O)=O)cc3)C2=O)c1
inactive: [1] 91.8% | [2] 86.1% | [3] 49.9% | [4] 80.1% | [5] 95.1% | [6] 92.9% | [7] 88.5% | [8] 92.8% | [9] 99% | [10] 101%

CC(C)=CCC[C@](C)(O)[C@H]1CC[C@]2(C)[C@@H]1CC[C@@H]1[C@@]3(C)CC/C(=N/O)C(C)(C)[C@@H]3CC[C@]12C
active: [2] -43.5% [100 µM] | [3] -38.8% [100 µM] | [4] -28.8% [100 µM] | [5] -81.5% [100 µM] | [6] -52.1% [100 µM] | [7] -45.3% [100 µM] | [8] -59.2% [100 µM] | [9] -9.59% [100 µM] | [10] -36.1% [100 µM]
inactive: [1] 29.7% [100 µM]

CCOC(=O)COc1ccc2c(c1)O/C(=C\c1ccc(O)cc1)C2=O
inactive: [1] 101% | [2] 108% | [3] 87.7% | [4] 102% | [5] 107% | [6] 112% | [7] 102% | [8] 98.9% | [9] 97.9% | [10] 106%

C=C(CC(=O)OC)C(C)=O
inactive: [1] 117% | [2] 119% | [3] 110% | [4] 103% | [5] 116% | [6] 109% | [7] 107% | [8] 95.4% | [9] 110% | [10] 118%

Cn1cc(-c2noc(-c3cn(C)c4ncc(Br)cc34)n2)c2cc(Cl)ccc21
inactive: [1] 87.6% | [2] 67.3% | [3] 56.2% | [4] 63% | [5] 97.5% | [6] 80.3% | [7] 83.9% | [8] 78.5% | [9] 65.4% | [10] 86.8%

COC(=O)[C@@H](NC(=O)NC(=O)NC(=O)CI)C(C)C
active: [9] -77.4%
inactive: [1] 37% | [2] 60.2% | [3] 102% | [4] 94.5% | [5] 100% | [6] 85.5% | [7] 85.2% | [8] 83.1% | [10] 91.7%

CC[C@]12C=CCN3CC[C@@]4(c5ccc(OC)cc5N(C)[C@H]4[C@@](O)(C(=O)OC)[C@@H]1OC(=O)CCC(=O)N[C@H](Cc1c[nH]c4ccccc14)C(=O)OC)[C@@H]32
active: [1] -24.1% [100 µM] | [2] 5.23% [100 µM] | [3] -68.8% [100 µM] | [4] -51.2% [100 µM] | [5] 3.72% [100 µM] | [6] -15.8% [100 µM] | [7] -53% [100 µM] | [8] -61.1% [100 µM] | [9] -54.4% [100 µM] | [10] -49.6% [100 µM]

O=C(CCN1CCCCC1)c1ccc(Cl)cc1
inactive: [1] 98.5% | [2] 104% | [3] 89.1% | [4] 103% | [5] 107% | [6] 91.6% | [7] 97.6% | [8] 103% | [9] 91.3% | [10] 108%

c1ccc(-c2n[nH]c(-c3ccccn3)n2)nc1
inactive: [1] 96.4% | [2] 108% | [3] 101% | [4] 99.5% | [5] 110% | [6] 94.4% | [7] 102% | [8] 104% | [9] 115% | [10] 149%

Cc1cccc([N+](=O)[O-])c1I
inactive: [1] 113% | [2] 106% | [3] 94.9% | [4] 106% | [5] 93.8% | [6] 85.5% | [7] 109% | [8] 107% | [9] 101% | [10] 114%

C#C[C@]1(O)CC[C@H]2[C@@H]3CC=C4c5nc(Nc6ccccn6)sc5CC[C@]4(C)[C@H]3CC[C@@]21C
active: [1] 1.7% | [3] -42.4% | [5] -26.2% | [6] -28.6% | [7] -82.2% | [8] -28.4% | [9] -68% | [10] -68.2%
inactive: [2] 16.9% | [4] 11%

CCC(C)[C@H](NC(=O)NC(=O)NC(=O)CI)C(=O)OC (stereo not given in full)
inactive: [1] 14.9% | [2] 42.3% | [3] 92.1% | [4] 93.8% | [5] 93.2% | [6] 93.3% | [7] 91.5% | [8] 88.9% | [10] 87.7%
active: [9] -79.2%
